For nine molecules, composite z-score and z-score results are on record in PubChem BioAssay.

Activity calls are given as the source filed them.

The test system of assay [1] is Wnt5a (protein binding on small-molecule microarray). Description: small molecules binding Wnt5a protein – biophysical, small-molecule microarray, 635/667 nm fluorescence, primary screen (AID 1142).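 Further: fluorescence read at 667 nm with signal to noise per printed feature.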 The following applies: 635 nm fluorescence, higher = more signal.
The nature of assay [2]: ATP-based viability of Huh7 replicon cells – cell-based, CellTiter-Glo luminescence, basal, 48 h, cytotoxicity control for HCV replication inhibitor project, primary screen (AID 1143).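 Further: Huh7 hepatoma cells carrying a hepatitis C replication reporter with no stimulus; test concentration not given here.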 The note with it: higher = more signal, called active from +8 up or from −8 down.
A short description of assay [3]: basal CRE-LacZ reporter activity in PC12 – cell-based, unstimulated, primary screen (AID 1145). The following applies: no forskolin, luminescence, 4.5 h, higher = more signal, called active from +8 up or from −8 down.
The nature of assay [4]: forskolin-driven CRE-LacZ activity in PC12 – cell-based, CRE-LacZ reporter, forskolin-stimulated, primary screen (AID 1146).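 Further: PC12 cells with 6xCRE LacZ reporter stimulated by forskolin 10 µM; beta-galactosidase reporter signal reflecting CREB driven transcription.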 The note with it: luminescence, 4.5 h, higher = more signal, called active from +8 up or from −8 down.
Assay [5] concerns the target Streptavidin (Streptomyces avidinii) (UniProt P22629). Description: compounds binding control protein streptavidin – biophysical, small-molecule microarray, 635/667 nm fluorescence, artefact control for SMM compound annotation, primary screen (AID 1147).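 Further: signal reflects streptavidin binding to arrayed compounds as a control protein.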 The following applies: higher = more signal.
Assay [6] is described as follows: probe aInhba binding on compound microarray – biochemical, small-molecule microarray, 635/667 nm fluorescence, primary screen (AID 1148).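 Further: score merges 667nm spot fluorescence with signal-to-noise for antibody binding to printed compounds.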 The note with it: higher = more signal.
For assay [7], the target named is Torsin-1A (Homo sapiens) (UniProt O14656). Nature of the assay: TOR1A wild-type binding on microarray – cell lysate, small-molecule microarray, lysate, 635/667 nm, primary screen (AID 1149). The note with it: COS7 hTOR1A-WT lysate, 635 nm fluorescence, higher = more signal.
Chain of Torsin-1A (Homo sapiens) (O14656 whole entry, looked up): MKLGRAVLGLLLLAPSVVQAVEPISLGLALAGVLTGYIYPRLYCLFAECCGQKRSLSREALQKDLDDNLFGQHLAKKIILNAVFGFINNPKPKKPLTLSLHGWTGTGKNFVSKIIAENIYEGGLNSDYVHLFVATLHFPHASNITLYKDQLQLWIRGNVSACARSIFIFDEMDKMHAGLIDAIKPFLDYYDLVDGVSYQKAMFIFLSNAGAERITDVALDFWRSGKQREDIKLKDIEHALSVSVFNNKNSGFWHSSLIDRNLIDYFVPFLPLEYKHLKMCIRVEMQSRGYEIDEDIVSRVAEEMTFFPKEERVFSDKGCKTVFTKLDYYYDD
The target is the same in assay [8]. Description: torsin A mutant lysate binding on microarrays – cell lysate, small-molecule microarray, COS7 lysate, 635/667 nm fluorescence, primary screen (AID 1150).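 Further: score pools 667 nm emission and signal to noise measuring lysate protein binding.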 The note with it: COS7 hTOR1A mutant lysate, 635 nm fluorescence, higher = more signal.
Assay [9] deals with Sonic hedgehog protein (Shh). Description: Sonic hedgehog microarray binding compounds – biochemical, small-molecule microarray, 635/667 nm fluorescence, primary screen (AID 1151).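 Further: Shh protein binding to compounds spotted on small-molecule microarray slides; score combines spot fluorescence intensity with signal-to-noise across triplicate slides.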 The following applies: 635 nm fluorescence, higher = more signal.
The nature of assay [10]: optical density shifts of acrAB sulA E. coli – strain DRC41, OD650, 48 h, E. coli filamentation inducer project, primary screen (AID 1152).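 Further: E. coli MC1000 strain DRC41 lacking acrAB efflux pump and sulA.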 The following applies: higher = more signal, called active from +8 up or from −8 down.
Assay [11] in a line: probe aLefty1 binding on compound microarray – biochemical, small-molecule microarray, 635/667 nm fluorescence, primary screen (AID 1153).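 Further: score merges spot fluorescence with signal-to-noise ratio from the scanned slide images.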 The note with it: higher = more signal.
Assay [12] is described as follows: plasmodial surface anion channel blockers, osmotic lysis – cell-based, P. falciparum Indochina, OD700, 1 h, primary screen (AID 1154). The note with it: P. falciparum Indochina infected RBC osmotic lysis, higher = more signal, called active from +8 up or from −8 down.
Assay [13] is described as follows: plasmodial surface anion channel blockers, osmotic lysis – cell-based, P. falciparum Indochina, OD700, 2 h, primary screen (AID 1155).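 Further: lysis reports solute entry through the parasite surface anion channel PSAC.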 The following applies: P. falciparum Indochina infected erythrocytes, higher = more signal, called active from +8 up or from −8 down.
Assay [14] can be described thus: changes in parasitized red cell lysis, either direction – P. falciparum Indochina, OD700, 3 h, PSAC antagonist project, primary screen (AID 1156). The note with it: P. falciparum-infected erythrocytes, osmotic lysis, higher = more signal, called active from +8 up or from −8 down.
A short description of assay [15]: plasmodial surface anion channel blockers, osmotic lysis – cell-based, P. falciparum Indochina, OD700, 18 h, primary screen (AID 1157). The following applies: P. falciparum Indochina infected erythrocytes, osmotic lysis OD700, 18 h; higher = more signal, called active from +8 up or from −8 down.
The nature of assay [16]: S6 kinase pathway phospho-S6 level changes – cell-based, A549, cytoblot, luminescence, serum-stimulated, primary screen (AID 1158).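 Further: serum-stimulated A549 lung adenocarcinoma cells; signal is phosphorylated S6 detected by cytoblot immunostaining with HRP secondary.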 The note with it: 5 h, higher = more signal.
In assay [17] the target is NADPH oxidase 2 (Homo sapiens) (UniProt P04839). Nature of the assay: compounds shifting NOX2 Amplex Red fluorescence – cell-based, HEK293-NOX2, PMA-stimulated, NOX inhibitor project, primary screen (AID 1159). Further: test concentration not given here. The note with it: 45 min, higher = more signal, called active from +8 up or from −8 down.
Chain of NADPH oxidase 2 (Homo sapiens) (P04839 whole entry, looked up): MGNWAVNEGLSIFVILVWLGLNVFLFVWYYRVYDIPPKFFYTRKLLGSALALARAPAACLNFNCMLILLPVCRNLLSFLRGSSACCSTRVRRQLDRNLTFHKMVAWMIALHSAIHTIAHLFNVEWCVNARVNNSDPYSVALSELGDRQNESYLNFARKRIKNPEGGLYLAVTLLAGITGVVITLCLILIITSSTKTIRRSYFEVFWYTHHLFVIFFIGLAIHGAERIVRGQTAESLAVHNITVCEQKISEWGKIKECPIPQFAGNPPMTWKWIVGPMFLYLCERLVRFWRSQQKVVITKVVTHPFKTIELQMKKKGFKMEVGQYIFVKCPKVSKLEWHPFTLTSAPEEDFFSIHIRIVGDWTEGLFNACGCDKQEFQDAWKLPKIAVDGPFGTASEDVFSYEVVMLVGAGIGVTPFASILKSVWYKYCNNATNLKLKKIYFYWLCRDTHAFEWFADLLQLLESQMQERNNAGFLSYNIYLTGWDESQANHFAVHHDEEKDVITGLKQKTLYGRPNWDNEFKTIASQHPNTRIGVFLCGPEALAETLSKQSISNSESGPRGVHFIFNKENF
Assay [18] has as its target NADPH oxidase 4 (Homo sapiens) (UniProt Q9NPH5). Description: compounds shifting NOX4 Amplex Red fluorescence – cell-based, HEK293-NOX4, tetracycline-induced, NOX inhibitor project, primary screen (AID 1160). The following applies: HEK293-NOX4, Amplex Red H2O2 fluorescence, 45 min; higher = more signal, called active from +8 up or from −8 down.
The target in assay [19] is NADPH oxidase 5 (Homo sapiens) (UniProt Q96PH1). Description: compounds shifting NOX5 Amplex Red fluorescence – cell-based, HEK293-NOX5, NOX inhibitor project, primary screen (AID 1161). The following applies: HEK293-NOX5, ionomycin, 45 min, higher = more signal.
Chain of NADPH oxidase 5 (Homo sapiens) (Q96PH1 whole entry, looked up): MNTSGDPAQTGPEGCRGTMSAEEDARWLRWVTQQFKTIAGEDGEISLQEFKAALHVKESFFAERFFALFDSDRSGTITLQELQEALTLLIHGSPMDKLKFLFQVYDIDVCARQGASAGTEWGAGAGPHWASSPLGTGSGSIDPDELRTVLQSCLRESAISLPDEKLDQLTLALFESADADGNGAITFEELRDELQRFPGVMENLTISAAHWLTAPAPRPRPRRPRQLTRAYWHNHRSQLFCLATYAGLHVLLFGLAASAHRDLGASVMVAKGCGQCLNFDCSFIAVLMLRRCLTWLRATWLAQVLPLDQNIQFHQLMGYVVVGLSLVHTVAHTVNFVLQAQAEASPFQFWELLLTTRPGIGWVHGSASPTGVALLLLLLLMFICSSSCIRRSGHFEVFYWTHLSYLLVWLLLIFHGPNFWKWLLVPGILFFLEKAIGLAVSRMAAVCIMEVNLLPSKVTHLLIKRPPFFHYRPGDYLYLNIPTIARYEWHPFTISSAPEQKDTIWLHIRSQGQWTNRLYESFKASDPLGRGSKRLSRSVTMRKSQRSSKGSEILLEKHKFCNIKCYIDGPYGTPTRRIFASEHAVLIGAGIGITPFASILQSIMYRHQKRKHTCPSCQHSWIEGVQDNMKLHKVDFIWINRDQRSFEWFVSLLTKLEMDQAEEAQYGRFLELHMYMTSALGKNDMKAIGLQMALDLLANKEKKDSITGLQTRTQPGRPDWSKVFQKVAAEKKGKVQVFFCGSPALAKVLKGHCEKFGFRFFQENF

Chain of Streptavidin (Streptomyces avidinii) (P22629 whole entry, looked up): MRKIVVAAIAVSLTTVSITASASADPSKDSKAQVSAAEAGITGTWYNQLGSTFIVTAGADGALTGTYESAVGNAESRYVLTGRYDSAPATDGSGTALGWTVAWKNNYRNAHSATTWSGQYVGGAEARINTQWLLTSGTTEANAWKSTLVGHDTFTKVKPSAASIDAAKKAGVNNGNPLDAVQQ
Chain of NADPH oxidase 4 (Homo sapiens) (Q9NPH5 whole entry, looked up): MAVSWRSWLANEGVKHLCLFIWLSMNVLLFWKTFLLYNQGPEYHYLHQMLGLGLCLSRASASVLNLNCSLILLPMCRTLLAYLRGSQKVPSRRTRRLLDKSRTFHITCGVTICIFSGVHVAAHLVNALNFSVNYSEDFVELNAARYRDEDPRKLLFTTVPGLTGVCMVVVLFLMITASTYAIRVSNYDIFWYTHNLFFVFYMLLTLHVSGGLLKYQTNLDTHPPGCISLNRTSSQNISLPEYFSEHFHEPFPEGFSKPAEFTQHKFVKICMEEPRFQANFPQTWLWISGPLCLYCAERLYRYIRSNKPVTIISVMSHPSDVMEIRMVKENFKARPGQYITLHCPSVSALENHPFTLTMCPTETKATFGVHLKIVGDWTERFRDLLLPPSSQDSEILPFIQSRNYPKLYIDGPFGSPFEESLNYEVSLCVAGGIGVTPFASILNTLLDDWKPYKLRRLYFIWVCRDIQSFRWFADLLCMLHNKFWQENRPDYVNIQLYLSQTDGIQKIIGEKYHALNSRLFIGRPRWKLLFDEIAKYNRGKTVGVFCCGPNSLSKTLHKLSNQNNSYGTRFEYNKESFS

In the case of `C=CC[C@]1(C(=O)NCC(O)CO)N=C(c2ccc(OCCCO)cc2)O[C@H]1c1ccccc1` (stereo partly specified), the composite z-score in [1] is 0.621; in assay [5] it was 0.0012; in assay [6], -0.146; in assay [7] it was 2.71; in [8] it was 3.09; in assay [9], -0.559. This molecule also displayed a composite z-score in assay [11] of -0.179. For the same molecule, the z-score in assay [2] was -0.371 (inactive); in assay [3], 1.37 (inactive); in assay [4], -0.804 (inactive); in [10], 1.46 (inactive); in [12] it was 6.95 (inactive); in [13], 0.741 (inactive). In addition, the z-score was 1.55 (inactive) in [14]; 0.618 (inactive) in assay [15]; 0.672 in assay [16]; 1.22 (inactive) in [17]; 0.542 (inactive) in [18]; 0.195 in assay [19].

`CO[C@H]1COC(=O)CC=C[C@H](C)[C@@H](OC)COC(=O)[C@H](Cc2ccccc2)NC(=O)CC=C[C@@H]1C`: the composite z-score was -0.359 in assay [1]; -0.234 in [5]; -0.408 in [6]; 0.45 in [7]; 0.593 in [8]; 2.05 in assay [9]. In assay [11], this molecule showed a composite z-score of -0.183. In addition, the z-score in assay [2] was -0.89 (inactive); in assay [3] it was 0.248 (inactive); in assay [4], -0.802 (inactive); in [10], -0.76 (inactive); in [12] it was -0.235 (inactive); in [13], -0.912 (inactive). Also, the z-score is 0.959 (inactive) in assay [14]; -2.2 (inactive) in [15]; 0.659 in assay [16]; 0.93 (inactive) in assay [17]; -1.49 (inactive) in assay [18]; 0.404 in assay [19].

Regarding `CO[C@@H]1COC(=O)CC=C[C@@H](C)[C@H](OC)COC(=O)CC=C[C@H]1C`, the composite z-score in assay [1] was -0.0731; in [5] it was -0.428; in assay [6], -0.253; in [7], 0.685; in assay [8] it was 0.349; in assay [9] it was 1.29. This molecule also came in with a composite z-score in assay [11] of -0.257. For the same molecule, the z-score in assay [2] was -0.147 (inactive); in assay [3], -0.658 (inactive); in [4], -0.82 (inactive); in [10], 0.356 (inactive); in assay [12], -0.611 (inactive); in assay [13] it was -0.163 (inactive). In addition, the z-score in assay [14] was -0.335 (inactive); in assay [15], -0.0143 (inactive); in assay [16], 0.711; in assay [17] it was -0.49 (inactive); in assay [18], 0.276 (inactive); in [19], 0.586.

Consider `C=C(CCCC)C(=O)CC[C@@H](OC(=O)c1cccnc1)c1cccc(OCCO)c1`, for which the composite z-score is 0.38 in [1]; -0.0743 in [5]; -0.0762 in [6]; 1.08 in assay [7]; 0.0906 in assay [8]; 1.17 in assay [9]. In addition, in assay [11], the composite z-score was -0.0954. Moreover, the z-score was -1.85 (inactive) in assay [2]; 17.7 (active) in assay [3]; -0.315 (inactive) in assay [4]; 0.381 (inactive) in assay [10]; 26.7 (active) in [12]; 13.1 (active) in [13]. For the same molecule, the z-score was 1.28 (inactive) in assay [14]; 1.14 (inactive) in assay [15]; -0.712 in [16]; 0.849 (inactive) in assay [17]; 0.849 (inactive) in [18]; -1.41 in assay [19].

`COC(=O)C1=C(C)N(Cc2ccccc2)c2c(C(=O)OC)c(C(=O)OC)c(C(=O)OC)c(=O)n2[C@@H]1c1ccccc1`: the composite z-score in assay [1] amounted to 0.191; in assay [5] it was 0.125; in assay [6] it was 0.0503; in assay [7], 0.285; in assay [8], 0.505; in assay [9], 0.426. Further, the composite z-score in assay [11] was -0.0186. In addition, the z-score was -0.233 (inactive) in assay [2]; 4.26 (inactive) in assay [3]; -1.23 (inactive) in [4]; 0.199 (inactive) in assay [10]; 0.294 (inactive) in assay [12]; -1.61 (inactive) in assay [13]. Further, the z-score in assay [14] was 0.012 (inactive); in [15], -1.45 (inactive); in [16], 0.715; in assay [17], 1.74 (inactive); in assay [18], 0.873 (inactive); in assay [19], -0.0758.

Take `CO[C@H]1O[C@H](CO)[C@@H](OC(=O)Nc2ccccc2)[C@H](OC(=O)Nc2ccc3c(c2)OCO3)[C@@H]1OC(=O)Nc1ccc2c(c1)OCO2`: the composite z-score in assay [1] is 0.328; in [5], 0.232; in [6], -0.0079; in assay [7], 0.433; in assay [8], 0.876; in assay [9], 0.599. Also, the composite z-score in [11] came out at 0.273. The z-score was -3.67 (inactive) in assay [2]; 0.185 (inactive) in assay [3]; -2.4 (inactive) in [4]; 1.44 (inactive) in [10]; 9.35 (active) in assay [12]; -0.145 (inactive) in [13]. Moreover, the z-score in assay [14] was 1.78 (inactive); in [15], -2 (inactive); in assay [16], 1.27; in [17] it was 0.679 (inactive); in [18], 0.0792 (inactive); in assay [19], -0.922.

`CCOC(=O)C[C@H]1[C@H](OC(=O)c2ccccc2-c2ccccc2)[C@@H](NC(=O)C2CCCCC2)c2cc(OCCCO)ccc2N1C(=O)c1ccccc1`: the composite z-score in assay [1] came out at 0.364; in [5], 0.0739; in assay [6] it was 0.0131; in assay [7] it was 0.128; in [8] it was 0.197; in [9] it was 1.1. This molecule also displayed a composite z-score in assay [11] of -0.191. For the same molecule, the z-score in assay [2] was -0.781 (inactive); in [3], 10.2 (active); in assay [4], -0.278 (inactive); in assay [10], 1.99 (inactive); in [12], 1.97 (inactive); in assay [13] it was 0.718 (inactive). The z-score in assay [14] is 0.217 (inactive); in assay [15] it was 0.402 (inactive); in assay [16] it was -0.073; in assay [17] it was 0.629 (inactive); in [18], 0.936 (inactive); in assay [19] it was -1.64.

As for `C[C@@H]1NC(=O)CC=C[C@@H](C)[C@@H]2C=C[C@H](O)[C@@H](COC(=O)[C@H](C)NC(=O)CC=C[C@@H](C)[C@@H]3C=C[C@H](O)[C@@H](COC1=O)O3)O2`, the composite z-score is 0.0414 in [1]; -0.664 in [5]; -0.0581 in assay [6]; 0.436 in [7]; 0.104 in assay [8]; 1.04 in assay [9]. The molecule further came in with a composite z-score in assay [11] of -0.147. Besides, the z-score in [2] was -3.48 (inactive); in [3], -0.925 (inactive); in [4], -0.89 (inactive); in assay [10] it was 0.327 (inactive); in assay [12] it was 1.33 (inactive); in [13], -0.302 (inactive). Further, the z-score in [14] is 0.232 (inactive); in [15], -1.39 (inactive); in assay [16], 1.64; in assay [17] it was 1.28 (inactive); in assay [18], -0.991 (inactive); in assay [19], -0.0558.

Consider `Cc1ccc(S[C@]2(C(=O)O)CC(=O)N(Cc3ccccc3)[C@@H]2c2ccc(CO)cc2)cc1`, for which the composite z-score is 0.0167 in assay [1]; -0.185 in [5]; -0.154 in [6]; 0.0253 in assay [7]; 0.12 in assay [8]; 0.0306 in assay [9]. For the same molecule, in [11], the composite z-score is 0.0215. Moreover, the z-score in assay [2] is -1.22 (inactive); in assay [3], -0.412 (inactive); in assay [4], -0.84 (inactive); in assay [10] it was 2.89 (inactive); in assay [12] it was 2.85 (inactive); in assay [13] it was -0.263 (inactive). The z-score in [14] is 1.09 (inactive); in assay [15] it was -0.707 (inactive); in assay [16], 0.462; in assay [17] it was -0.198 (inactive); in assay [18], -0.197 (inactive); in [19] it was 1.6.
